In PubChem BioAssay AID376 (PDSP, 2006):
Among all 2,000 compounds or so, about 250 (12%) were called active. The sample as a whole holds a higher share of actives than the screen did. A number with no mark means an inactive call. No stated cut-off is given here; in the data, active means hERG blockade below about -20% or above about 20%; inactive means in between.

The compounds below were run against Voltage-gated inwardly rectifying potassium channel KCNH2 (Homo sapiens) (UniProt Q12809) (assay: modulators of KCNH2 ion channel function, cellular (AID 376;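 further: 0% = buffer alone and 100% = reference blocker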)). Conditions: hERG-expressing cells, channel activity single-concentration screen; concentration not given here.
Chain of Voltage-gated inwardly rectifying potassium channel KCNH2 (Homo sapiens) (Q12809 whole entry, looked up): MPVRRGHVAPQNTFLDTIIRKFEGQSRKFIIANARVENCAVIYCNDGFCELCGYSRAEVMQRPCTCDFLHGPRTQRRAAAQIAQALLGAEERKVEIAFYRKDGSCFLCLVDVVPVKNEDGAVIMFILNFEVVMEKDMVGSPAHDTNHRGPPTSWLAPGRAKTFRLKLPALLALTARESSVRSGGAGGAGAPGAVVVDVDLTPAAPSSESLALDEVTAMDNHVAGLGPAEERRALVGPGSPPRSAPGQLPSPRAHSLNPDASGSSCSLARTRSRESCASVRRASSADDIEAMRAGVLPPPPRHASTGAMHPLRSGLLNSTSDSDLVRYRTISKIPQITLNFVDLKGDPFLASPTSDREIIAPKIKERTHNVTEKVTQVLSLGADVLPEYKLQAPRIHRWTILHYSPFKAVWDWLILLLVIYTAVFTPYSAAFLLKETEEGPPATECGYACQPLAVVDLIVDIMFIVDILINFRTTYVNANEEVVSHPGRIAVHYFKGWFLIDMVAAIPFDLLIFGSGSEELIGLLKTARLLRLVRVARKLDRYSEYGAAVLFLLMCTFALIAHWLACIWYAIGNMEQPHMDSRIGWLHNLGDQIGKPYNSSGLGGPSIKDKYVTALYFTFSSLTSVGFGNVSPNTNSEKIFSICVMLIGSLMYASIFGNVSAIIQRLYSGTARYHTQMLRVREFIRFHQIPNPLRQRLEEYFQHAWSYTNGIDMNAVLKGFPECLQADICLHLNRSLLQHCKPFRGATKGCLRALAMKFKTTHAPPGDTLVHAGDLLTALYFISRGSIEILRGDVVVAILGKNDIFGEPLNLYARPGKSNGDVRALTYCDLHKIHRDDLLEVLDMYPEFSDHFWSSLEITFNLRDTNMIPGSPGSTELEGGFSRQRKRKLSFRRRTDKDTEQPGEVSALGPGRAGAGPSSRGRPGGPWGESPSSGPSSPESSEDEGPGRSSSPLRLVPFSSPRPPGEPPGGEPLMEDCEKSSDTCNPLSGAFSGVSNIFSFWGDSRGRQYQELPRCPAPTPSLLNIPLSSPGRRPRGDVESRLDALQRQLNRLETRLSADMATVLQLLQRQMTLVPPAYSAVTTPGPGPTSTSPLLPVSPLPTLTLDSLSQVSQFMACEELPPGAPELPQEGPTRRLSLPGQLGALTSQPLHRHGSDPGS
With `O=C(Cn1ccc(=O)[nH]c1=O)Nc1ccc(C(=O)O)c(O)c1` the hERG blockade was -7.44%. With `OCC(CCc1c[nH]c2ccccc12)c1c[nH]c2ccccc12` (stereo unspecified) the hERG blockade was 53.3% (active). `CC(C)(CO)N1CCN(C(=S)Nc2ccccc2)CC1` gave a hERG blockade of 0.768%. `O=C(O)CCCCn1cnc2c(=S)nc[nH]c21` was tested, and the hERG blockade was 6.53%. Compound `O=C(O)c1ccc(CNCc2ccccc2)cc1` has a hERG blockade of -8.86%. `c1ccc2nc(CCC3CCCCN3)ccc2c1` (stereo unspecified) was tested, and the hERG blockade was -2.95%. In the case of `O=C(O)C(=Cc1ccnc2ccccc12)C(=O)O`, the hERG blockade is reported as 3.04%. For `Cc1cc(C)c2nc3c(c(C(O)C4CCCCN4)c2c1)CCC3=Cc1ccc(Cl)cc1` (stereo unspecified), the hERG blockade was 8.84%. Work on `N=Nc1c(OC(=O)Nc2ccccc2)[nH]c2ccccc12` yielded a hERG blockade of 18.5%. `Oc1cc(O)c2c(c1)OC(c1ccc(O)c(O)c1)C(O)C2c1c(O)cc(O)c2c1OC(c1ccc(O)c(O)c1)C(O)C2` (stereo unspecified) showed a hERG blockade of 10.6%. With `CC(CCC(=O)O)(c1ccc(O)cc1)c1ccc(O)cc1` the hERG blockade was 4.36%. Work on `Cc1ncc(CN=Cc2ccc(Cl)cc2)c(N)n1` yielded a hERG blockade of 6.55%. In the case of `NCCNS(=O)(=O)c1ccc(N)cc1`, the hERG blockade is reported as 2.62%. For `O=C(O)CSc1cc(-c2ccccc2)nc2ccccc12`, the hERG blockade was -16.2%. With `CCN(CC(=O)O)CC(=O)O` the hERG blockade was 4.67%. Compound `Cc1noc(NC(=O)Nc2ccccc2F)c1C#N` has a hERG blockade of 2.22%. Compound `CC(=NNc1ccc2ccccc2n1)c1ccccc1O` has a hERG blockade of 8.91%. `NC1(C(=O)OCc2ccccc2)CCCC1` showed a hERG blockade of 15.7%. Compound `CCCCN1CSC(=S)N(Cc2ccccc2)C1` has a hERG blockade of 13.4%. Work on `O=C(CC(C(=O)O)N1CCOCC1)c1ccccc1` (stereo unspecified) yielded a hERG blockade of 7.79%. In the case of `NS(=O)(=O)c1ccc(N=Nc2c[nH]c(=O)c(O)c2)cc1`, the hERG blockade is reported as 14%. In the case of `NNC(=O)CCc1ccc2ccc3ccccc3c2c1`, the hERG blockade is reported as -44.7% (active). Work on `COC(=O)CCC(C)C1CCC2C3CCC4CC5CCC4(C)C3(O5)C(Br)C(Br)C12C` (stereo unspecified) yielded a hERG blockade of 5.42%. In the case of `Nc1ccc(S(=O)(=[OH+])[NH2+]c2ncccn2)cc1.[Ag+]`, the hERG blockade is reported as 89.5% (active). Compound `O=C(O)c1cccc2cccc(-c3cccc4cccc(C(=O)O)c34)c12` has a hERG blockade of -6.19%. `Fc1cccc(Cl)c1C=NN=C1c2ccccc2-c2ccccc21` was tested, and the hERG blockade was 4.24%. In the case of `CN(C)S(=O)(=O)c1ccc(Nc2ccc(O)c3c2C(=O)c2c([N+](=O)[O-])ccc(O)c2C3=O)cc1`, the hERG blockade is reported as 64.1% (active). With `Cc1ccc(N=Nc2c(O)c(S(=O)(=O)O)cc3cc(S(=O)(=O)O)ccc23)c(C)c1` the hERG blockade was 2.33%. Compound `Oc1ccc(CNCc2ccccc2)c2cccnc12` has a hERG blockade of 7.55%. In the case of `CC(CCC(=O)O)(c1cc(Br)c(O)c(Br)c1)c1cc(Br)c(O)c(Br)c1`, the hERG blockade is reported as 5.39%. For `Clc1ccc(CN2CCCN(Cc3ccc(Cl)cc3)C2c2cc3ccccc3c3ccccc23)cc1`, the hERG blockade was -5.92%. Compound `O=C(O)C(Br)C(Br)c1ccccc1[N+](=O)[O-]` (stereo unspecified) has a hERG blockade of -1.11%. Work on `CC1(C)N=C(N)N=C(N)N1CCCCc1ccccc1` yielded a hERG blockade of -14.1%. In the case of `Cc1ccc(N=Nc2c(O)c3ccccc3[nH]c2=O)c(S(=O)(=O)N(C)C)c1`, the hERG blockade is reported as 7.5%. With `O=S(=O)(O)c1ccc2c(N=Nc3cccc4ccccc34)c(O)c(S(=O)(=O)O)cc2c1` the hERG blockade was 8.62%. Work on `CC(C)(C)C(=O)C(C(c1ccccc1)N1CCOCC1)N1CCOCC1` (stereo unspecified) yielded a hERG blockade of 18.3%. In the case of `CCC1=C(CC2NCCc3ccccc32)CC2c3cc(OC)c(OC)cc3CCN2C1` (stereo unspecified), the hERG blockade is reported as 47.5% (active). In the case of `O=C(O)CSc1ccn(Cc2ccccc2)c1`, the hERG blockade is reported as -5.01%. `Cc1cc(C(C)(C)C)c(OCCCN2CCOCC2)c(C(C)(C)C)c1` was tested, and the hERG blockade was 20.8% (active). With `COc1ccc(Br)c2c1CC(C(=O)O)CC2` (stereo unspecified) the hERG blockade was -1.02%. For `N#CC(=CNc1ccccn1)C(=O)C1CC1`, the hERG blockade was 0.609%. With `Nc1ccc(S(=O)(=O)NCCS(=O)(=O)O)cc1` the hERG blockade was -20.3% (active). In the case of `Nc1ccc2[nH]cc(CCC(=O)O)c2c1`, the hERG blockade is reported as 1.56%. Work on `Oc1cc(CN2COc3ccccc32)c(O)cc1CNC1CCCCC1` yielded a hERG blockade of 6.98%. `Clc1cc2c(c(CSC3=NCN(CC4CC4)CN3)c1)OCOC2` showed a hERG blockade of 8.37%. `NC(N)=NC(N)=Nc1ccccc1` (tested in a mixture with another compound) showed a hERG blockade of -3.28%. With `CC(SCc1ccccc1)C(=O)O` (stereo unspecified) the hERG blockade was 3.31%. With `CC1=CC(=C(c2ccc(O)c(C)c2)c2ccccc2C(=O)O)C=CC1=O` the hERG blockade was 30.9% (active). In the case of `CC(C)C(Sc1nc(N)nc2nc[nH]c12)C(=O)O` (stereo unspecified), the hERG blockade is reported as 1.36%. Compound `CN1CCN(CC(=O)Nc2cccc3ccccc23)CC1` has a hERG blockade of 8.36%. With `CC1(CO)C(O)CCC2(C)C1CCC1CC3CC12CCC3(O)COC(=O)CN` (stereo unspecified) the hERG blockade was 14.2%. `Clc1ccc(-c2noc(CN3CCCCC3)n2)cc1` showed a hERG blockade of -11.3%. Work on `CC(=N[N-]C(=[SH+])SCc1ccccc1)c1ccccn1.[Cl][Cu]` yielded a hERG blockade of 3.22%. Compound `O=S(=O)(O)c1cc(O)c2c(N=Cc3ccccc3O)cc(S(=O)(=O)O)cc2c1` has a hERG blockade of -9.52%. With `CC(C)(C)COS(=O)OCC(C)(C)C` the hERG blockade was -13.1%. Compound `NC(N)=NC1C(O)C(O)C(O)C(N=C(N)N)C1O` (stereo unspecified) has a hERG blockade of -0.537%. With `CN(CC(=O)O)CC(=O)O` the hERG blockade was 9.14%. In the case of `O=S(=O)(O)c1cc(N=[N+]([O-])c2cc(S(=O)(=O)O)c3ccccc3c2)cc2ccccc12`, the hERG blockade is reported as 20.3% (active). With `Oc1ccc2ccccc2c1C=Cc1ccc2c(Br)cc(Br)c(O)c2n1` the hERG blockade was 11%. Work on `CC(C)N(CC(=O)O)CC(=O)O` yielded a hERG blockade of 7.91%. `CCCC(c1cc(C(C)(C)C)c(O)cc1C)c1cc(C(C)(C)C)c(O)cc1C` gave a hERG blockade of 4.17%. With `Oc1ccc(Cc2cc(Cl)cc(Cl)c2O)cc1Cl` the hERG blockade was 45.1% (active). With `NC(=O)NOCC1NC(=O)NC1=O` (stereo unspecified) the hERG blockade was -12%. For `O=C(O)CSc1ncccc1[N+](=O)[O-]`, the hERG blockade was -20.2% (active). `O=C(O)C(Cc1c[nH]c2ccccc12)N1C(=O)c2ccccc2C1=O` (stereo unspecified) showed a hERG blockade of -13.6%. For `OCC1OC(n2cnc3c(SCc4ccccc4)ncnc32)C(O)C1O` (stereo unspecified), the hERG blockade was 22.8% (active). `CN(Cc1cc(Br)cc(Br)c1O)Cc1c(O)ccc2ccccc12` showed a hERG blockade of 16%. `Cc1cc(Cc2cc(C)cc(C(C)(C)C)c2O)c(O)c(Cc2cc(C)cc(C(C)(C)C)c2O)c1` was tested, and the hERG blockade was 15.5%. Work on `CC(OP(=O)(O)O)C(N)C(=O)O` (stereo unspecified) yielded a hERG blockade of -6.12%. In the case of `O=C(O)C1C2C=CC(O2)C1C(=O)NCc1cccnc1` (stereo unspecified), the hERG blockade is reported as 5.66%. For `O=C(O)c1ccc(Oc2nc3ccccc3s2)cc1`, the hERG blockade was 1.79%. In the case of `Cc1cccc(C(=O)O)c1CC1NCCC2c3ccccc3NC12` (stereo unspecified), the hERG blockade is reported as 32.1% (active). `COc1ccc2cc1Oc1ccc(cc1)CC1c3c(cc(OC)c4c3Oc3cc5c(cc3O4)CCNC5C2)CCN1C` (stereo unspecified) was tested, and the hERG blockade was 79.4% (active). Compound `Cn1c(=O)c2c(nc(Cc3ccccc3)n2CC(=O)O)n(C)c1=O` has a hERG blockade of 11.6%. `COc1ccc(C=NNC(=O)O)cc1` was tested, and the hERG blockade was -2.22%. `OCCSCc1cc(Cl)cc(Cl)c1O` showed a hERG blockade of 6.93%. In the case of `Nc1nccc(Nc2ccc(S(N)(=O)=O)cc2)n1`, the hERG blockade is reported as 20.2% (active). Work on `NS(=O)(=O)c1cc(C(=O)O)c(Cl)c([N+](=O)[O-])c1Cl` yielded a hERG blockade of -6.38%. `Cc1nnc(S(=O)(=O)c2ccc(N=Nc3c(N)nc(N)nc3N)cc2)s1` was tested, and the hERG blockade was -0.733%. With `CN(C)c1ccc(C(=C2C=CC(=[N+](C)C)C=C2)c2ccccc2)cc1` the hERG blockade was 40.6% (active). `CN(C)CCCN1c2ccccc2Sc2cnccc21` was tested, and the hERG blockade was 73.5% (active). For `N=C(N)c1ccc(N=Nc2c(O)ccc3c2[nH]c2ccccc23)cc1`, the hERG blockade was -25.6% (active). With `CC(=O)Nc1ccc2c(c1)C(=Cc1ccc([N+](C)(C)C)cc1)c1ccccc1-2` the hERG blockade was 24.7% (active). `COc1ccc(NC(=S)Nc2ccccc2)cc1` gave a hERG blockade of 3.26%. With `Cc1cc(N2CCN(C)CC2)n2nc(-c3ccc(Cl)cc3)nc2n1` the hERG blockade was 90% (active). For `Cc1cc(=O)[nH]c(N=C(N)Nc2ccc(Cl)cc2)n1`, the hERG blockade was -17.7%. For `Oc1c(Cl)cc(CN(Cc2cc(Cl)c(O)c(Cl)c2)C2CCCCC2)cc1Cl`, the hERG blockade was 1.49%. Compound `COc1ccc(CC2C(=O)NC(C)C(=O)N(C)C3Cc4ccc(cc4)Oc4cc(ccc4O)CC(C(=O)NC(C)C(=O)NC(C)C(=O)N2C)N(C)C3=O)cc1` (stereo unspecified) has a hERG blockade of 4.92%. `Cc1cc(C)nc(SCCc2cccc[n+]2C)n1` was tested, and the hERG blockade was 71.5% (active). Work on `CC12CCC(=O)C=C1CCC1C2C(O)CC2(C)C(c3csc(-c4ccccc4)n3)CCC12` (stereo unspecified) yielded a hERG blockade of -6.87%. Work on `CC(O)(CNS(=O)(=O)c1ccccc1)c1ccccc1` (stereo unspecified) yielded a hERG blockade of -5.67%. For `Nc1nc(N)c(N=Nc2ccc(C(=O)O)c(O)c2)c(N)n1`, the hERG blockade was 12.4%. In the case of `COc1cc2c(cc1O)C(c1cc(O)c(O)c(OC)c1)C(O)(C(=O)O)C(CO)C2O` (stereo unspecified), the hERG blockade is reported as -2.14%. `O=C1OC2(c3ccc(O)cc3Oc3cc(O)ccc32)c2c1c(-c1ccccc1)c(-c1ccccc1)c(-c1ccccc1)c2-c1ccccc1` showed a hERG blockade of -2.77%. In the case of `Nc1nc(Cc2ccccc2)nc(Cc2ccccc2)c1-c1ccccc1`, the hERG blockade is reported as 29% (active). For `Cn1cnc([N+](=O)[O-])c1Sc1nc(N)nc2c1ncn2Cc1ccccc1`, the hERG blockade was 37% (active). With `ClC(Cl)(Cl)C(N1CCN(c2ccccc2)CC1)N1CCN(c2ccccc2)CC1` the hERG blockade was 3.84%. In the case of `Clc1ccc2c(c1)N(CCCN1CCCC13CCCCC3)c1ccccc1S2`, the hERG blockade is reported as 4.63%. Compound `Nc1ncnc2c1nc(-c1ccccc1)n2C1OC(CO)C(O)C1O` (stereo unspecified) has a hERG blockade of -5.56%. Compound `Nc1ccc(S(=O)(=O)Nc2cnc3ccccc3n2)cc1` has a hERG blockade of 8%. For `CCN(CC)CCN1c2ccccc2Sc2ccc3ccccc3c21`, the hERG blockade was 28.5% (active). `BrC(c1cccc2ccccc12)c1cccc2ccccc12` gave a hERG blockade of -6.84%. Compound `O=C(NCc1cccs1)OC1CC2CCC1C2` (stereo unspecified) has a hERG blockade of -2.2%. For `Cc1n[nH]c2ccccc2c1=O`, the hERG blockade was -1.27%. Work on `Nc1nc(SCCc2ccccc2)c2[nH]cnc2n1` yielded a hERG blockade of -0.569%. `CC1=CC(C2C(=NO)C=C(C)CC2(C)C)C(O)C(C)(C)C1` (stereo unspecified) gave a hERG blockade of 2.54%.
